# Results taken from PubChem BioAssay (EPA / NIEHS).
# “And” between values parts separate entries of the source, which are not always exact repeats. Equal entries are not always repeated. The source holds several records for some structures; these can differ, active in one and inactive in another. The source made the active and inactive calls. How the source made its calls: active means hit-call score of the fitted dose curve at least 0.9, where 1 is the maximum; inactive means score below 0.9.
# Experiments:
# [1] = BSK_hDFCGF_SRB: Viability Assessment in the BioMAP Diversity Plus: hDFCGF Assay (AID 2283061); settings: primary human foreskin fibroblasts;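 further: cells exposed to compound for 24 h before the read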
# Procedure, shortened: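 Human foreskin primary fibroblasts were treated with compound and assessed 24 h after dosing. Total protein was measured by sulforhodamine B staining (0.1% SRB after 10% TCA fixation, 560 nm read) as a cytotoxicity marker, with bidirectional fitting against DMSO baseline.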
# [2] = read-out: TIMP metallopeptidase inhibitor 1 (TIMP1), TIMP1 (gene 7076); assay: BSK_hDFCGF_TIMP1: BioMAP Diversity Plus: hDFCGF Assay for TIMP metallopeptidase inhibitor 1 (TIMP1) Biomarker Activity (AID 2283062); settings: primary human foreskin fibroblasts; actives raise or lower the signal
# Procedure, shortened: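 Primary human foreskin fibroblasts in the hDFCGF system were dosed with compound for 24 h, then TIMP-1 was measured by ELISA. Activity was fitted bidirectionally relative to DMSO control; parallel SRB staining assessed cytotoxicity.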
# [3] = read-out: Monokine induced gamma interferon (MIG), CXCL9 (gene 4283); assay: BSK_hDFCGF_MIG: BioMAP Diversity Plus: hDFCGF Assay for Monokine induced gamma interferon (MIG) Biomarker Activity (AID 2283063); settings: primary human foreskin fibroblasts; actives raise or lower the signal
# Procedure, shortened: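 ELISA read-out of MIG from primary human dermal fibroblasts 24 h post-dosing. Gain or loss of signal fitted bidirectionally, DMSO as baseline.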
# [4] = read-out: Matrix Metallopeptidase 1 (MMP1), MMP1 (gene 4312); assay: BSK_hDFCGF_MMP1: BioMAP Diversity Plus: hDFCGF Assay for Matrix Metallopeptidase 1 (MMP1) Biomarker Activity (AID 2283064); settings: primary human foreskin fibroblasts; actives raise or lower the signal
# Procedure, shortened: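 ELISA read-out of MMP1 from human foreskin fibroblasts (primary skin cells), 24 h post-dose. Gain or loss of signal was fitted bidirectionally versus DMSO negative control; cytotoxicity was checked by SRB in parallel cultures.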
# [5] = read-out: Vascular cell adhesion molecule 1 (VCAM1), VCAM1 (gene 7412); assay: BSK_hDFCGF_VCAM1: BioMAP Diversity Plus: hDFCGF Assay for Vascular cell adhesion molecule 1 (VCAM1) Biomarker Activity (AID 2283065); settings: primary human foreskin fibroblasts; actives raise or lower the signal;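 on AC50: VCAM-1 protein level quantified by ELISA after 24 h chemical exposure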
# Procedure, shortened: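 Primary human foreskin fibroblasts (hDFCGF system) were dosed with chemical and VCAM-1 was measured by ELISA 24 h later. Bidirectional curve fitting used DMSO as negative control and activity baseline.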
# [6] = read-out: Plasminogen activator inhibitor-1 (PAI1), SERPINE1 (gene 5054); assay: BSK_hDFCGF_PAI1: BioMAP Diversity Plus: hDFCGF Assay for Plasminogen activator inhibitor-1 (PAI1) Biomarker Activity (AID 2283066); settings: primary human foreskin fibroblasts; actives raise or lower the signal
# Procedure, shortened: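 ELISA readout of PAI-1 from primary human skin fibroblast cultures, 24 h after compound addition. Gain or loss of signal was fitted bidirectionally against DMSO baseline.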
# [7] = read-out: Intercellular Adhesion Molecule 1 (ICAM1), ICAM1 (gene 3383); assay: BSK_KF3CT_ICAM1: BioMAP Diversity Plus: KF3CT Assay for Intercellular Adhesion Molecule 1 (ICAM1) Biomarker Activity (AID 2283067); settings: primary human keratinocytes with fibroblasts; actives raise or lower the signal
# Procedure, shortened: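 Human keratinocyte plus foreskin fibroblast primary co-culture was exposed to chemical for 24 h. ICAM-1 was then quantified by ELISA, and the data were fit bidirectionally against DMSO as the negative control and baseline.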
# [8] = read-out: Interferon-gamma inducible Protein 10 (IP10), CXCL10 (gene 3627); assay: BSK_KF3CT_IP10: BioMAP Diversity Plus: KF3CT Assay for Interferon-gamma inducible Protein 10 (IP10) Biomarker Activity (AID 2283068); settings: primary human keratinocytes with fibroblasts; actives raise or lower the signal
# Procedure, shortened: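 In a primary skin co-culture of keratinocytes and fibroblasts, IP-10 is quantified by ELISA at 24 h after dosing. SRB staining of parallel wells monitors overt toxicity. Curves are fitted both directions against DMSO.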
# [9] = BSK_KF3CT_SRB: Viability Assessment in the BioMAP Diversity Plus: KF3CT Assay (AID 2283069); settings: primary human keratinocytes with fibroblasts
# Procedure, shortened: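 SRB read-out at 560 nm (0.1% stain, TCA-fixed cells) gauges overt cytotoxicity in a human skin keratinocyte–fibroblast co-culture 24 h post-dosing. Signal change was fitted bidirectionally relative to DMSO control.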
# [10] = read-out: Interleukin-1 alpha (IL1a), IL1A (gene 3552); assay: BSK_KF3CT_IL1a: BioMAP Diversity Plus: KF3CT Assay for Interleukin-1 alpha (IL1a) Biomarker Activity (AID 2283070); settings: primary human keratinocytes with fibroblasts; actives raise or lower the signal
# Procedure, shortened: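 Primary skin co-culture (keratinocytes, foreskin fibroblasts), 24 h exposure; ELISA for IL-1a; bidirectional curve fit vs DMSO.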
# [11] = read-out: TIMP metallopeptidase inhibitor 2 (TIMP2), TIMP2 (gene 7077); assay: BSK_KF3CT_TIMP2: BioMAP Diversity Plus: KF3CT Assay for TIMP metallopeptidase inhibitor 2 (TIMP2) Biomarker Activity (AID 2283071); settings: primary human keratinocytes with fibroblasts; actives raise or lower the signal
# Procedure, shortened: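 ELISA readout of TIMP-2 in keratinocyte plus foreskin fibroblast co-cultures (human skin primary cells), 24 h post-dose. Gain or loss of signal fitted relative to DMSO.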
# [12] = read-out: Transforming growth factor beta 1 (TGFb1), TGFB1 (gene 7040); assay: BSK_KF3CT_TGFb1: BioMAP Diversity Plus: KF3CT Assay for Transforming growth factor beta 1 (TGFb1) Biomarker Activity (AID 2283072); settings: primary human keratinocytes with fibroblasts; actives raise or lower the signal
# Procedure, shortened: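 Read-out: ELISA for TGF-b1 in keratinocyte/foreskin fibroblast human skin co-culture, 24 h after dosing; bidirectional curve fit vs DMSO baseline; gain or loss of signal scored.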
# [13] = read-out: C-C motif chemokine 2 (Homo sapiens) (UniProt P13500); assay: BSK_KF3CT_MCP1: BioMAP Diversity Plus: KF3CT Assay for Monocyte Chemoattractant Protein 1 (MCP1/CCL2) Biomarker Activity (AID 2283073); settings: primary human keratinocytes with fibroblasts; actives raise or lower the signal
# Procedure, shortened: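 Human keratinocyte plus foreskin fibroblast primary co-culture exposed to chemical for 24 h. MCP-1 levels measured by ELISA. Bidirectional curve fitting relative to DMSO negative control as baseline.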
# [14] = read-out: Matrix Metallopeptidase 9 (MMP9), MMP9 (gene 4318); assay: BSK_KF3CT_MMP9: BioMAP Diversity Plus: KF3CT Assay for Matrix Metallopeptidase 9 (MMP9) Biomarker Activity (AID 2283074); settings: primary human keratinocytes with fibroblasts; actives raise or lower the signal;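 on AC50: MMP9 protein level quantified by ELISA in the co-culture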
# Procedure, shortened: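 ELISA read-out of MMP-9 at 24 h post-dosing in a co-culture of human skin keratinocytes and foreskin fibroblasts. Gain or loss of signal was fitted in both directions against DMSO.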
# [15] = read-out: urokinase plasminogen activator (uPA), PLAU (gene 5328); assay: BSK_KF3CT_uPA: BioMAP Diversity Plus: KF3CT Assay for urokinase plasminogen activator (uPA) Biomarker Activity (AID 2283075); settings: primary human keratinocytes with fibroblasts; actives raise or lower the signal
# Procedure, shortened: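 Skin co-culture (keratinocytes + foreskin fibroblasts), human primary; 24 h post-dose; uPA by ELISA; gain/loss fit vs DMSO baseline.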
# [16] = read-out: E-selectin (Homo sapiens) (UniProt P16581); assay: BSK_LPS_Eselectin: BioMAP Diversity Plus: LPS Assay for Eselectin Biomarker Activity (AID 2283077); settings: primary human HUVEC with PBMC; actives raise or lower the signal
# Procedure, shortened: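 Human umbilical vein endothelial cells co-cultured with peripheral blood mononuclear cells under LPS stimulation; E-selectin measured by ELISA 24 h after chemical dosing. Activity fitted bidirectionally against DMSO as negative control and baseline.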
# [17] = read-out: Interleukin-8 (IL8), CXCL8 (gene 3576); assay: BSK_LPS_IL8: BioMAP Diversity Plus: LPS Assay for Interleukin-8 (IL8) Biomarker Activity (AID 2283078); settings: primary human HUVEC with PBMC; actives raise or lower the signal
# Procedure, shortened: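 Human umbilical vein endothelial cells co-cultured with PBMC were stimulated with LPS; IL-8 levels were measured by ELISA 24 h after chemical dosing. Activity was fitted bidirectionally against DMSO as negative control and baseline.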
# [18] = BSK_LPS_SRB: Viability Assessment in the BioMAP Diversity Plus: LPS Assay (AID 2283079); settings: primary human HUVEC with PBMC;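 further: total protein by sulforhodamine B absorbance as a cytotoxicity measure; measured one day after compound addition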
# Procedure, shortened: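 Human umbilical vein endothelial cells co-cultured with PBMC (LPS system) were dosed for 24 h. Total protein was stained with 0.1% sulforhodamine B after 10% TCA fixation, read at 560 nm, and fitted bidirectionally against DMSO baseline.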
# [19] = read-out: Interleukin-1 alpha (IL1a), IL1A (gene 3552); assay: BSK_LPS_IL1a: BioMAP Diversity Plus: LPS Assay for Interleukin-1 alpha (IL1a) Biomarker Activity (AID 2283080); settings: primary human HUVEC with PBMC; actives raise or lower the signal
# Procedure, shortened: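 Human umbilical vein endothelial cells co-cultured with peripheral blood mononuclear cells were LPS-stimulated and exposed to test chemicals for 24 h. IL-1 alpha was quantified by ELISA, with bidirectional curve fitting against DMSO as the negative control and baseline.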
# CD40, CD40 (gene 958) = assay: BSK_LPS_CD40: BioMAP Diversity Plus: LPS Assay for CD40 Biomarker Activity (AID 2283076); settings: primary human HUVEC with PBMC; actives raise or lower the signal
# Procedure, shortened: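 Primary human umbilical vein endothelial cells co-cultured with peripheral blood mononuclear cells, LPS-stimulated, were dosed with chemical and read 24 h later. CD40 levels were measured by ELISA and fitted bidirectionally against DMSO as negative control and baseline.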
# Chain of E-selectin (Homo sapiens) (P16581 whole entry, looked up): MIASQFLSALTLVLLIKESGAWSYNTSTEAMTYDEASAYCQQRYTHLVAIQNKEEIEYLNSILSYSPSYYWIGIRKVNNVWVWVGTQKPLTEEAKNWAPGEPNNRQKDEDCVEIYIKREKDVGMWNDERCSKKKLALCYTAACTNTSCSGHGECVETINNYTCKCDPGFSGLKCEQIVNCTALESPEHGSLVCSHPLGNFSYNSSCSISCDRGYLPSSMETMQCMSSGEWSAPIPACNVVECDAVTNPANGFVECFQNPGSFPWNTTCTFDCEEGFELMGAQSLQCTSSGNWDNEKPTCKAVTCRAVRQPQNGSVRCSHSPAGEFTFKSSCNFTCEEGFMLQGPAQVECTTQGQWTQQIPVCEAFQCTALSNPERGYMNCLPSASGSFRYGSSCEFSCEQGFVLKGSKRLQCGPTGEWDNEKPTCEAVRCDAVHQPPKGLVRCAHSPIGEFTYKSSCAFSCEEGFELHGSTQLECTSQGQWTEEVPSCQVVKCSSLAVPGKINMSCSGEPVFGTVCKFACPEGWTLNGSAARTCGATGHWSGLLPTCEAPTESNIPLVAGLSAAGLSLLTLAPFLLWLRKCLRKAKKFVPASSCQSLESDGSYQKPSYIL
structure (smiles),measurement,setting,value
COC(=O)c1ccc(C)cc1,outcome,[1],inactive
same,outcome,[2],inactive
same,outcome,[3],inactive
same,outcome,[4],inactive
same,outcome,[5],inactive
same,outcome,[6],inactive
same,outcome,[7],inactive
same,outcome,[8],inactive
same,outcome,[9],inactive
same,outcome,[10],inactive
same,outcome,[11],inactive
same,outcome,[12],inactive
same,outcome,[13],inactive
same,outcome,[14],inactive
same,outcome,[15],inactive
same,outcome,[16],inactive
same,outcome,[17],inactive
same,outcome,[18],inactive
same,outcome,[19],inactive
CC(=O)OCCC(C)CC(C)(C)C (centres undefined),outcome,[1],inactive
same,outcome,[2],inactive
same,outcome,[3],inactive
same,outcome,[4],inactive
same,outcome,[5],inactive
same,outcome,[6],inactive
same,outcome,[7],inactive
same,outcome,[8],inactive
same,outcome,[9],inactive
same,outcome,[10],inactive
same,outcome,[11],inactive
same,outcome,[13],inactive
same,outcome,[14],inactive
same,outcome,[15],inactive
same,outcome,"CD40, CD40 (gene 958)",inactive
same,outcome,[16],inactive
same,outcome,[17],inactive
same,outcome,[18],inactive
same,outcome,[19],inactive
Cc1ccc(O)c(C(C)(C)C)c1,AC50,[1],29.6 µM (active)
same,AC50,[2],27.6 µM (active)
same,AC50,[4],33.4 µM (active)
same,AC50,[5],39.1 µM (active)
same,AC50,[6],30.7 µM (active)
same,AC50,[7],34.3 µM (active)
same,AC50,[8],37.5 µM (active)
same,AC50,[9],35.2 µM (active)
same,AC50,[10],28.9 µM (active)
same,AC50,[11],24.9 µM (active)
same,AC50,[12],20 µM (active)
same,AC50,[13],36.6 µM (active)
same,AC50,[14],30.9 µM (active)
same,AC50,[15],36.6 µM (active)
same,AC50,"CD40, CD40 (gene 958)",30.4 µM (active)
same,AC50,[16],30.4 µM (active)
same,AC50,[17],29.6 µM (active)
same,AC50,[18],31 µM (active)
same,AC50,[19],36.2 µM (active)
O=C(O)c1cn(C2CC2)c2cc(N3CCNCC3)c(F)cc2c1=O,outcome,[1],inactive
same,outcome,[2],inactive
same,outcome,[4],inactive
same,outcome,[5],inactive
same,outcome,[6],inactive
same,outcome,[7],inactive
same,outcome,[8],inactive
same,outcome,[9],inactive
same,outcome,[10],inactive
same,outcome,[11],inactive
same,outcome,[12],inactive
same,outcome,[13],inactive
same,outcome,[14],inactive
same,outcome,[15],inactive
same,outcome,"CD40, CD40 (gene 958)",inactive
same,outcome,[16],inactive
same,outcome,[17],inactive
same,outcome,[18],inactive
same,outcome,[19],inactive
C[C@H]1C[C@@H]2[C@H]([C@@H](O)C[C@@]3(C)[C@H]2CC[C@]3(O)C(=O)CO)[C@@]2(C)C=CC(=O)C=C12,AC50,[1],394 nM (active) and 339 nM (active)
same,outcome,[2],inactive
same,AC50,[4],150 nM (active) and 626 nM (active)
same,outcome,[5],inactive
same,AC50,[6],0.15 µM (active)
same,outcome,[6],inactive
same,outcome,[7],inactive
same,outcome,[8],inactive
same,outcome,[9],inactive
same,outcome,[10],inactive
same,outcome,[11],inactive
same,outcome,[13],inactive
same,outcome,[14],inactive
same,outcome,[15],inactive
same,outcome,"CD40, CD40 (gene 958)",inactive
same,outcome,[16],inactive
same,outcome,[17],inactive
same,outcome,[18],inactive
same,outcome,[19],inactive
CC(=O)Nc1ccccc1O,outcome,[1],inactive
same,outcome,[2],inactive
same,outcome,[3],inactive
same,outcome,[4],inactive
same,outcome,[5],inactive
same,outcome,[6],inactive
same,outcome,[7],inactive
same,outcome,[8],inactive
same,outcome,[9],inactive
same,outcome,[10],inactive
same,outcome,[11],inactive
same,outcome,[12],inactive
same,outcome,[13],inactive
same,outcome,[14],inactive
same,outcome,[15],inactive
same,outcome,[16],inactive
same,outcome,[17],inactive
same,outcome,[18],inactive
same,outcome,[19],inactive
